Data published in PubChem BioAssay (NCI).
Compounds without any hit were thinned out: in the full panel of roughly 79,000, 15% have a hit. Values without a mark were called inactive. The source made the active and inactive calls. Rule as the data show it: active = growth inhibition above about 70%; inactive = the rest.

How the values were obtained:
[1] = NCI Yeast Anticancer Drug Screen. Data for the rad52 strain (AID 147);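 also: 0% = growth of vehicle-treated control cultures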; conditions: S. cerevisiae rad52 mutant growth inhibition, hits give high values
Summary of the method: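 Here a repair-compromised yeast strain receives each compound; its growth is then quantified and normalised to vehicle-only controls.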

[2] = NCI Yeast Anticancer Drug Screen. Data for the wt1 strain (AID 149);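 also: 0% = growth of vehicle-treated wt1 cultures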; conditions: S. cerevisiae wt1 strain (SPY 50644) growth inhibition, hits give high values
Summary of the method: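 Using yeast strain wt1, compound-induced growth inhibition was determined against vehicle-treated cultures.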

[3] = NCI Yeast Anticancer Drug Screen. Data for the rad50EPP+ strain (AID 151);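 also: 0% = growth of vehicle-treated control cultures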; conditions: S. cerevisiae rad50 mutant strain, hits give high values
Summary of the method: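 Read-out is yeast growth inhibition relative to vehicle; cells used were the rad50EPP+ strain.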

[4] = NCI Yeast Anticancer Drug Screen. Data for the mgt1 strain (AID 153); conditions: S. cerevisiae mgt1 mutant growth inhibition, hits give high values
Summary of the method: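 Measured: inhibition of mgt1 yeast growth by compound, normalized to vehicle-treated cultures.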

[5] = NCI Yeast Anticancer Drug Screen. Data for the rad50 strain (AID 155);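 also: 0% = growth of vehicle-only cultures of the same strain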; conditions: S. cerevisiae rad50 strain growth inhibition, hits give high values
Summary of the method: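 Relative growth inhibition (compound vs vehicle) was measured in yeast with a defined repair-gene alteration.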

[6] = NCI Yeast Anticancer Drug Screen. Data for the mec2-1 strain (AID 157); conditions: S. cerevisiae mec2-1 strain, hits give high values
Summary of the method: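 Using mec2-1 yeast: add compound, measure growth, express inhibition versus vehicle-treated cultures.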

[7] = NCI Yeast Anticancer Drug Screen. Data for the rad14 strain (AID 159);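 also: 0% = growth of vehicle-treated control cultures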; conditions: S. cerevisiae rad14 strain growth inhibition, hits give high values
Summary of the method: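 Screen for anticancer potential: a yeast strain altered in DNA damage repair is grown with compound, and reduced growth is quantified against vehicle controls.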

[8] = NCI Yeast Anticancer Drug Screen. Data for the sgs1 mgt1 strain (AID 161);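 also: 0% = growth of cultures given vehicle only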; conditions: S. cerevisiae sgs1 mgt1 strain, hits give high values
Summary of the method: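 Yeast cells carrying a defined DNA-repair defect were exposed to test compounds. Growth inhibition was measured relative to vehicle-treated controls.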

[9] = NCI Yeast Anticancer Drug Screen. Data for the CLN2oe strain (AID 163);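 also: 0% = growth of vehicle-only control cultures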; conditions: S. cerevisiae CLN2oe strain, hits give high values
Summary of the method: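 Whole-cell yeast growth assay. A strain engineered for altered cell-cycle control received compound, and inhibition relative to vehicle-treated cultures was recorded.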

[10] = NCI Yeast Anticancer Drug Screen. Data for the cln2 rad14 strain (AID 165);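 also: 0% = growth equal to vehicle treated cultures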; conditions: S. cerevisiae cln2 rad14 strain, hits give high values
Summary of the method: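 Yeast strain cln2 rad14, bearing defects in cell cycle control and DNA repair, serves as the test system; values reflect growth inhibition compared with vehicle.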

[11] = NCI Yeast Anticancer Drug Screen. Data for the bub3 strain (AID 167); conditions: S. cerevisiae bub3 mutant strain, hits give high values
Summary of the method: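 Screening used yeast with an engineered genetic alteration affecting cell cycle control. Compound-exposed cultures were compared with vehicle cultures, and reduced growth was taken as inhibition.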

[12] = NCI Yeast Anticancer Drug Screen. Data for the wt2 strain (AID 169);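 also: 0% = growth of vehicle-treated yeast cultures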; conditions: S. cerevisiae wt2 strain growth inhibition, hits give high values
Summary of the method: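 Treated yeast vs. vehicle-treated yeast: growth inhibition determined.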

[13] = NCI Yeast Anticancer Drug Screen. Data for the mlh1 strain (AID 171);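 also: 0% = growth of vehicle-treated control cultures of the same strain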; conditions: S. cerevisiae mlh1 strain growth inhibition, hits give high values
Summary of the method: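 A yeast strain with a defined genetic lesion serves as the test organism. Cultures receive compound or vehicle, and growth is measured.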

[14] = NCI Yeast Anticancer Drug Screen. Data for the sgs1 strain (AID 173);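 also: 0% = growth of vehicle-only control cultures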; conditions: S. cerevisiae sgs1 mutant, hits give high values
Summary of the method: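 A genetically defined yeast mutant is incubated with the test compound, and its growth is compared to that of the same strain given vehicle.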

[15] = NCI Yeast Anticancer Drug Screen. Data for the mlh1 rad18 strain (AID 175); conditions: S. cerevisiae mlh1 rad18 strain growth inhibition, hits give high values
Summary of the method: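 Steps: expose repair-defective yeast to compound; measure growth; express inhibition against vehicle-treated controls.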

[16] = NCI Yeast Anticancer Drug Screen. Data for the rad18 strain (AID 177); conditions: S. cerevisiae rad18 mutant growth inhibition, hits give high values
Summary of the method: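 Measured value is growth inhibition of a yeast strain bearing a DNA repair alteration, referenced to vehicle-treated cells.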

[17] = at 5.0 µM (retest, dose inferred, filed as 0.5)
[18] = at 50.0 µM (retest, dose inferred, filed as 5.0)

`Oc1ccc(C2(c3ccc(O)cc3)CCCC2)cc1` showed a growth inhibition ([1]; at 1.2 µM) of -31%, a growth inhibition ([1]; at 3.7 µM) of -23% and a growth inhibition ([1]; at 11.0 µM) of 15%. The growth inhibition ([1]; at 33.0 µM) was 98% (active), the growth inhibition ([1]; at 100.0 µM) was 98% (active) and the growth inhibition ([2]; at 1.2 µM) was -41%. For the same molecule, the growth inhibition ([2]; at 3.7 µM) was -21%, the growth inhibition ([2]; at 11.0 µM) was 10% and the growth inhibition ([2]; at 33.0 µM) was 98% (active). The growth inhibition ([2]; at 100.0 µM) was 98% (active), the growth inhibition ([3]; at 1.2 µM) was -40% and the growth inhibition ([3]; at 3.7 µM) was -50%. The growth inhibition ([3]; at 11.0 µM) was -44%, the growth inhibition ([3]; at 33.0 µM) was -50% and the growth inhibition ([3]; at 100.0 µM) was -4%. It also gave a growth inhibition ([4]; at 1.2 µM) of -23%, a growth inhibition ([4]; at 3.7 µM) of -6% and a growth inhibition ([4]; at 11.0 µM) of 37%. For the same molecule, the growth inhibition ([4]; at 33.0 µM) was 97% (active), the growth inhibition ([4]; at 100.0 µM) was 98% (active) and the growth inhibition ([5]; at 1.2 µM) was 3%. For the same molecule, the growth inhibition ([5]; at 3.7 µM) was 4%, the growth inhibition [5, 17] was 16% and the growth inhibition ([5]; at 11.0 µM) was 34%. The growth inhibition ([5]; at 33.0 µM) was 98% (active), the growth inhibition [5, 18] was 99% (active) and the growth inhibition ([5]; at 50.0 µM) was 90.5% (active). The growth inhibition ([5]; at 100.0 µM) was 98% (active), the growth inhibition ([6]; at 1.2 µM) was -26% and the growth inhibition ([6]; at 3.7 µM) was -16%. The growth inhibition [6, 17] was 8%, the growth inhibition ([6]; at 11.0 µM) was 32% and the growth inhibition ([6]; at 33.0 µM) was 98% (active). For the same molecule, the growth inhibition [6, 18] was 99% (active), the growth inhibition ([6]; at 50.0 µM) was 93.2% (active) and the growth inhibition ([6]; at 100.0 µM) was 98% (active). It also gave a growth inhibition ([7]; at 1.2 µM) of 1%, a growth inhibition ([7]; at 3.7 µM) of -16% and a growth inhibition ([7]; at 11.0 µM) of 29%. For the same molecule, the growth inhibition ([7]; at 33.0 µM) was 98% (active), the growth inhibition ([7]; at 100.0 µM) was 98% (active) and the growth inhibition [8, 17] was 9%. The growth inhibition [8, 18] was 53%, the growth inhibition ([8]; at 50.0 µM) was 92.1% (active) and the growth inhibition ([9]; at 1.2 µM) was -12%. For the same molecule, the growth inhibition ([9]; at 3.7 µM) was 16%, the growth inhibition ([9]; at 11.0 µM) was 48% and the growth inhibition ([9]; at 33.0 µM) was 99% (active). For the same molecule, the growth inhibition ([9]; at 100.0 µM) was 98% (active), the growth inhibition [10, 17] was 44% and the growth inhibition [10, 18] was 99% (active). For the same molecule, the growth inhibition ([10]; at 50.0 µM) was 89.5% (active), the growth inhibition ([11]; at 1.2 µM) was -24% and the growth inhibition ([11]; at 3.7 µM) was -22%. The growth inhibition [11, 17] was 16%, the growth inhibition ([11]; at 11.0 µM) was 27% and the growth inhibition ([11]; at 33.0 µM) was 98% (active). For the same molecule, the growth inhibition [11, 18] was 98% (active), the growth inhibition ([11]; at 50.0 µM) was 92.1% (active) and the growth inhibition ([11]; at 100.0 µM) was 98% (active). For the same molecule, the growth inhibition ([12]; at 1.2 µM) was -54%, the growth inhibition ([12]; at 3.7 µM) was -30% and the growth inhibition ([12]; at 11.0 µM) was -18%. For the same molecule, the growth inhibition ([12]; at 33.0 µM) was 98% (active), the growth inhibition ([12]; at 100.0 µM) was 98% (active) and the growth inhibition ([13]; at 1.2 µM) was -33%. For the same molecule, the growth inhibition ([13]; at 3.7 µM) was -26%, the growth inhibition ([13]; at 11.0 µM) was 46% and the growth inhibition ([13]; at 33.0 µM) was 98% (active). For the same molecule, the growth inhibition ([13]; at 100.0 µM) was 98% (active), the growth inhibition ([14]; at 1.2 µM) was -20% and the growth inhibition ([14]; at 3.7 µM) was -17%. For the same molecule, the growth inhibition ([14]; at 11.0 µM) was 11%, the growth inhibition ([14]; at 33.0 µM) was 98% (active) and the growth inhibition ([14]; at 100.0 µM) was 98% (active). For the same molecule, the growth inhibition [15, 17] was 35%, the growth inhibition [15, 18] was 99% (active) and the growth inhibition ([15]; at 50.0 µM) was 90% (active). For the same molecule, the growth inhibition ([16]; at 1.2 µM) was -11%, the growth inhibition ([16]; at 3.7 µM) was 7% and the growth inhibition ([16]; at 11.0 µM) was 60%. For the same molecule, the growth inhibition ([16]; at 33.0 µM) was 98% (active) and the growth inhibition ([16]; at 100.0 µM) was 98% (active).

`CCC(=O)Nc1ccc(N=NN(C)C)cc1` showed a growth inhibition ([1]; at 1.2 µM) of -9%, a growth inhibition ([1]; at 3.7 µM) of -12% and a growth inhibition ([1]; at 11.0 µM) of -13%. The growth inhibition ([1]; at 33.0 µM) was 87% (active), the growth inhibition ([1]; at 100.0 µM) was 99% (active) and the growth inhibition ([2]; at 1.2 µM) was -1%. The growth inhibition ([2]; at 3.7 µM) was 2%, the growth inhibition ([2]; at 11.0 µM) was 3% and the growth inhibition ([2]; at 33.0 µM) was 47%. The growth inhibition ([2]; at 100.0 µM) was 99% (active), the growth inhibition ([3]; at 1.2 µM) was -10% and the growth inhibition ([3]; at 3.7 µM) was -30%. For the same molecule, the growth inhibition ([3]; at 11.0 µM) was -21%, the growth inhibition ([3]; at 33.0 µM) was 65% and the growth inhibition ([3]; at 100.0 µM) was 99% (active). For the same molecule, the growth inhibition ([4]; at 1.2 µM) was -2%, the growth inhibition ([4]; at 3.7 µM) was -9% and the growth inhibition ([4]; at 11.0 µM) was -5%. For the same molecule, the growth inhibition ([4]; at 33.0 µM) was -9%, the growth inhibition ([4]; at 100.0 µM) was 45% and the growth inhibition ([5]; at 1.2 µM) was -61%. The growth inhibition ([5]; at 3.7 µM) was -23%, the growth inhibition [5, 17] was -146% and the growth inhibition ([5]; at 11.0 µM) was -20%. For the same molecule, the growth inhibition ([5]; at 33.0 µM) was 24%, the growth inhibition [5, 18] was 45% and the growth inhibition ([5]; at 50.0 µM) was 90.7% (active). For the same molecule, the growth inhibition ([5]; at 100.0 µM) was 98% (active), the growth inhibition ([6]; at 1.2 µM) was -5% and the growth inhibition ([6]; at 3.7 µM) was -5%. For the same molecule, the growth inhibition [6, 17] was -49%, the growth inhibition ([6]; at 11.0 µM) was -5% and the growth inhibition ([6]; at 33.0 µM) was 17%. For the same molecule, the growth inhibition [6, 18] was 95% (active), the growth inhibition ([6]; at 50.0 µM) was 75.2% (active) and the growth inhibition ([6]; at 100.0 µM) was 99% (active). It also gave a growth inhibition ([7]; at 1.2 µM) of -3%, a growth inhibition ([7]; at 3.7 µM) of -7% and a growth inhibition ([7]; at 11.0 µM) of -1%. The growth inhibition ([7]; at 33.0 µM) was 23%, the growth inhibition ([7]; at 100.0 µM) was 99% (active) and the growth inhibition [8, 17] was -65%. For the same molecule, the growth inhibition [8, 18] was 37%, the growth inhibition ([8]; at 50.0 µM) was 69.9% and the growth inhibition ([9]; at 1.2 µM) was -11%. The growth inhibition ([9]; at 3.7 µM) was -9%, the growth inhibition ([9]; at 11.0 µM) was -11% and the growth inhibition ([9]; at 33.0 µM) was 21%. The growth inhibition ([9]; at 100.0 µM) was 97% (active), the growth inhibition [10, 17] was -56% and the growth inhibition [10, 18] was 55%. For the same molecule, the growth inhibition ([10]; at 50.0 µM) was 48.2%, the growth inhibition ([11]; at 1.2 µM) was -9% and the growth inhibition ([11]; at 3.7 µM) was -8%. It also gave a growth inhibition [11, 17] of -70%, a growth inhibition ([11]; at 11.0 µM) of -13% and a growth inhibition ([11]; at 33.0 µM) of -11%. For the same molecule, the growth inhibition [11, 18] was 34%, the growth inhibition ([11]; at 50.0 µM) was 0.3% and the growth inhibition ([11]; at 100.0 µM) was 90% (active).
